PPARg SRC2 recr = agonists of SRC-2 recruitment by human PPARgamma; P37231; PPARgamma LBD-SRC-2 recruitment, biochemical; activation, % at 8 µM; hit rate 0.34% among 200,000; AID 1032; in the data active = activation above about 22%;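 also: 0% = vehicle and 100% = reference agonist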
Target sequence (P37231 whole entry, looked up, the tested form may be a part): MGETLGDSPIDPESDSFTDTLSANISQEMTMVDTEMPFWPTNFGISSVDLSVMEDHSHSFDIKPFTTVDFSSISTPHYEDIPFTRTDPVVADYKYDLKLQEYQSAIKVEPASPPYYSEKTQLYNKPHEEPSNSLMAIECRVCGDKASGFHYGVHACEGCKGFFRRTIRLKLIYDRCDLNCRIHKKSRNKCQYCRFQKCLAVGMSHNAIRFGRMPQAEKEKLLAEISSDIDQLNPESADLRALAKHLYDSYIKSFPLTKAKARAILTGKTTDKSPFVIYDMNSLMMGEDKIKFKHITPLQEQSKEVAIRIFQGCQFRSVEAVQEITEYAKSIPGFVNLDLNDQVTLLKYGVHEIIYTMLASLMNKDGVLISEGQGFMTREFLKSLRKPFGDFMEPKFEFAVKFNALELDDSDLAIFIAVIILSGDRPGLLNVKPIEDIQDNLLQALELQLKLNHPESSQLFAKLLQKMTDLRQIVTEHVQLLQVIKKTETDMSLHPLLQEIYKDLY
SRC2 TRFRET art = counter-screen for PPARgamma SRC-2 recruitment agonists: TR-FRET artefact; AID 1049; hits give high values; TR-FRET ratio at 8 µM; hit rate 0.4% among 200,000
SRC3 TRFRET art = TR-FRET artefact, counter-screen to PPARgamma/SRC-3 agonist assay; hit rate 0.39% among 99,000; PPARgamma/SRC-3 format; hits give high values; AID 1048; TR-FRET ratio at 8 µM
PPARg SRC-1 ag = PPARgamma-driven SRC-1 recruitment agonism. AID 631. hit rate 0.41% among 200,000. PPARgamma-SRC-1 coactivator recruitment biochemical assay. activation, % at 8 µM. P37231; in the data active = activation above about 19%;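 also: 0% = DMSO and 100% = reference agonist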
PPARg SRC3 recr = promotes SRC-3 coactivator recruitment by human PPARgamma. P37231. biochemical PPARgamma/SRC-3 coactivator recruitment assay. activation, % at 8 µM. hit rate 0.26% among 200,000. AID 731; in the data active = activation above about 23%;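 also: 0% = DMSO and 100% = reference agonist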
SRC1 TRFRET art = TR-FRET artefact, counter-screen to PPARgamma/SRC-1 agonist assay; TR-FRET detection artefact counter-screen, emission ratio; hits give high values; TR-FRET ratio at 8 µM; AID 1051; hit rate 0.34% among 99,000; in the data active = TR-FRET ratio above about 2300
The depositor's hits bear a star; / = no result shown; + = active, no number. A selection: hits, their analogues and other compounds. The true share with any hit is near 0.9%. Rule as the data show it, unless noted: active = TR-FRET ratio above about 2000; inactive = the rest.

SMILES | PPARg SRC2 recr | SRC2 TRFRET art | SRC3 TRFRET art | PPARg SRC-1 ag | PPARg SRC3 recr | SRC1 TRFRET art
Cc1ccc(N=c2ssnc2Cl)cc1 | 1.6 | 1546 | / | -0.2 | 7.9 | /
O=C(O)CCC(=O)Nc1ccccc1C(=O)N1CCN(c2ccc(Cl)cc2)CC1 | -4.8 | 1645 | 1716 | 8.4 | 2.0 | 1600
CC(C)C1OC(c2cccc(NC(=O)c3cccs3)c2)OCC1(C)C (stereo not drawn) | 1.0 | 1417 | 1620 | 5.1 | 4.2 | 1752
COc1ccc(OCC(=O)NC(=S)Nc2ccc3c4c(cccc24)CC3)cc1 | 2.6 | 1730 | 2132* | 7.5 | 12.5 | 2059
Cc1ccccc1C(=O)N1CCc2cc(-c3nc(NC(=O)Cc4ccc5c(c4)OCO5)sc3C)ccc21 | 2.3 | 2157* | 2401* | 9.3 | 9.1 | 2310
CCOC(=O)/C(C#N)=C/c1cc2ccccc2nc1N1CCCCC1 | 11.5 | 2031* | 2129* | 16.9 | 15.9 | 2172
O=C(CN1C(=O)CC(c2ccccc2)S(=O)(=O)c2ccccc21)N1CCCCC1 (stereo not drawn) | -5.5 | 1437 | 1483 | -9.5 | -2.2 | 1764
CCOC(=O)/C(C#N)=C\c1ccc(CC)s1 | -4.3 | 1512 | / | -4.3 | -8.7 | /
Cc1cc(C)c2nc(SCC(=O)N3CC(=O)Nc4ccccc43)c(C#N)cc2c1 | 11.8 | 3300* | / | -4.2 | -1.8 | /
CC(C)N(CCNC(=O)c1oc(=O)c2ccccc2c1-c1ccccc1)Cc1ccco1 | -1.9 | 1516 | 1461 | 0.6 | 0.5 | 1709
CCOc1cccc2cc(C(=O)Nc3cc(C)on3)c(=O)oc12 | 6.4 | 1720 | / | 37.8* | 3.1 | /
S=c1[nH]c2ccc(Cl)cc2[nH]1 | 23.6* | 1677 | / | 5.0 | 5.2 | /
CCOC(=O)c1sc2nccc(N(C)C)c2c1N=CN(C)C | 7.1 | 1529 | / | 4.3 | 26.9* | /
CC(C)Cc1nc(Cl)c(C#N)c2c1CCCC2 | -6.5 | 1374 | 2298* | -6.7 | 21.5 | 1692
CCn1c(=O)cc(OCC(=O)NCc2cccnc2)c2ccccc21 | -0.9 | 1642 | / | 4.2 | 0.7 | /
CCOc1ccccc1Nc1nc2ccccc2n1C(C)C | 0.8 | 1508 | 1626 | -1.3 | 2.0 | 1589
Cc1ccc(-c2cc(-c3ccccc3)c(C#N)c(Br)n2)cc1 | -1.6 | 1632 | 1644 | 56.4* | -1.4 | 3299*
O=C(COC(=O)c1cccc(S(=O)(=O)N2CCc3ccccc32)c1)Nc1ncc(Cl)cc1Cl | 3.3 | 1556 | 1463 | 5.7 | 8.4 | 2003
COc1ccccc1C(=O)NC(=S)/C=C1/N(C)c2ccccc2C1(C)C | 17.1 | 1664 | 1894 | 13.1 | 10.7 | 2384*
O=C(COC(=O)c1ccc(S(=O)(=O)N2CCOCC2)cc1)Nc1nc(-c2ccccc2)cs1 | 4.5 | 1618 | / | 0.4 | -2.5 | /
CCN(CC)CCn1c(NC(=O)c2ccc(Cl)cc2)nc2ccccc21 | 153.1* | 4842* | / | -4.7 | 1.1 | /
O=C(CSc1ccc(Br)c2cccc(Cl)c12)Nc1ccc(S(=O)(=O)Nc2nccs2)cc1 | 10.4 | 1982* | 2321* | 30.0* | 11.7 | 2830*
Nc1nccc(-c2cccs2)n1 | 4.7 | 2014* | 1787 | -2.4 | 4.5 | 2012
COC(=O)c1cc(OC)c(OC)cc1NC(=O)c1c(-c2ccccc2Cl)noc1C | 3.9 | 1490 | / | 6.2 | -9.7 | /
O=C(COc1cccc(Cl)c1)Nc1nc(-c2ccc(S(=O)(=O)N3CCOCC3)cc2)cs1 | 11.4 | 2278* | / | 11.2 | 21.0 | /
SMILES | PPARg SRC2 recr | SRC2 TRFRET art | SRC3 TRFRET art | PPARg SRC-1 ag | PPARg SRC3 recr | SRC1 TRFRET art
O=C(c1ccc(Cn2c(=S)[nH]c3cc4c(cc3c2=O)OCO4)cc1)N1CCN(c2ccccc2)CC1 | -0.8 | 1767 | 1780 | 18.1 | 2.0 | 2110
COC(=O)c1ccc(OC(=O)CCN2c3ccccc3Sc3ccccc32)cc1 | 16.0 | 2002* | 2754* | 10.6 | 6.3 | 1971
Cc1ccc(S(=O)(=O)N2CCCN(S(=O)(=O)c3ccc4c(c3)OCCO4)CC2)cc1 | 5.3 | 1679 | / | 7.0 | -9.5 | /
N#Cc1ccccc1CSc1nc2ncc(Br)cc2[nH]1 | 15.8 | 1754 | 1759 | 3.7 | 3.0 | 1936
Cc1ccc(CNC(=O)COc2ccc(C(=O)c3ccc(F)cc3)cc2)cc1 | 4.7 | 1529 | 1604 | 39.1* | -2.2 | 2702*
COc1ccc(/C=c2\s/c(=C(/C#N)C(=O)NCc3ccco3)n(-c3ccccc3)c2=O)cc1 | -4.9 | 1506 | 1411 | -6.0 | -1.5 | 1726
O=C(NC(=S)Nc1ccc(S(=O)(=O)Nc2nccs2)cc1)c1ccccc1 | 5.3 | 1692 | 1629 | 8.8 | 0.2 | 1767
CCOC(=O)c1sc2nc(C(C)C)c3c(c2c1N)CCC3 | -2.0 | 1511 | 1558 | 1.6 | 1.4 | 1548
O=c1cnnc(SCc2ccc([N+](=O)[O-])cc2)[nH]1 | 45.4* | 1688 | 1609 | 78.6* | 73.1* | 1538
CCOc1ccccc1-c1c2cc(O)c(=O)cc-2oc2cc(O)c(O)cc12 | 16.6 | 1524 | 1809 | 3.8 | 5.8 | 1827
C#CCn1c(=NC(=O)c2cc(Cl)sc2Cl)sc2cc(S(N)(=O)=O)ccc21 | -0.1 | 2016* | 2182* | 9.0 | 6.1 | 2299
CCOC(=O)Cn1c(=NC(=O)c2sc3ccccc3c2Cl)sc2cc(S(N)(=O)=O)ccc21 | 4.8 | 1690 | 5980* | 10.2 | + | 1761
CCOc1ccc(S(=O)(=O)Nc2ccc(F)cc2)c(C)c1C | 0.7 | 1632 | / | -2.2 | 6.9 | /
O=C(Nc1ccc(Cl)cc1)/C(=C/c1ccc([N+](=O)[O-])cc1)c1nc2ccccc2s1 | 0.4 | 1434 | 1462 | 2.0 | -0.9 | 1464
COC(=O)c1ccccc1NC(=S)N(Cc1ccc2c(c1)OCO2)Cc1cc2ccc(OC)cc2[nH]c1=O | 13.2 | 1721 | 2123* | -4.7 | -1.4 | 1854
CCc1ccc(N(C(=O)c2csnn2)C(C(=O)NC(C)(C)C)c2cccnc2)cc1 (stereo not drawn) | 22.9* | 2266* | 1691 | 0.1 | -2.0 | 1763
Cn1c(=O)c2[nH]c(-c3ccccc3)c(O)c2n(C)c1=O | 10.5 | 1679 | 1758 | 7.7 | 11.4 | 2338*
COc1ccc(OC)c2c1sc(=NC(=O)C(C)(C)C)n2C | 120.7* | 4080* | / | 3.6 | 31.8* | /
CC(C)C1CC(C(F)(F)F)n2nc(C(=O)O)cc2N1 (stereo not drawn) | 17.0 | 2157* | 1729 | 5.4 | 2.0 | 1719
COc1cccc(CSc2nc3cc4c(cc3cc2C)OCCO4)c1 | 11.1 | 1704 | 2784* | 9.1 | 6.9 | 2000
Cc1ccc(-n2c(N)c(C(=O)N3CCN(C)CC3)sc2=S)cc1 | -3.8 | 1307 | / | 2.9 | 29.9* | /
COc1cc(-c2nc(-c3ccccc3)c(-c3cccs3)[nH]2)cc(OC)c1OC | 9.6 | 1650 | / | 6.7 | 0.7 | /
C/C(=N\NC(=O)c1cc(-c2cccc([N+](=O)[O-])c2)n[nH]1)c1ccccc1O | 2.5 | 1503 | 1435 | 1.2 | -2.9 | 1686
CC(=O)N(C)c1ccc(NC(=O)Nc2ccc(C)c(C)c2)cc1 | 2.5 | 1672 | 1441 | 10.7 | 1.1 | 1831
CSc1cc(-c2ccc(Cl)cc2)[nH]c(=O)c1C#N | -4.6 | 1403 | 1471 | 2.9 | -2.0 | 1498

Screening data from PubChem BioAssay.
